Our source for the growth values is PubChem BioAssay (NCI).

The panel holds about 83,000 compounds, 20% with a hit somewhere; the sample as a whole holds those more often.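 Note: values are percent growth. 100 is the growth of untreated cells, values between 100 and 0 indicate rising inhibition; between -100 and 0 indicates cell death.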 A number with no mark means an inactive call. The source made the active and inactive calls. The calls were made as follows: active = growth percent below 10; inactive = the rest.

What all share (experiment): NCI-60 one-dose screen, 48 h (100 = growth as untreated, 0 = no growth, -100 = all killed)
Holding throughout (settings): 10 µM unless noted

Test [1] has as its system NCI-H226 lung.
Test [2] has as its system NCI-H322M lung.
The test system of test [3] is HOP-62 NSCLC.
The test system of test [4] is NCI-H460 lung.
Test [5] has as its system HOP-92 NSCLC.
Test [6] has as its system NCI-H522 lung.
For test [7], the system named is A549/ATCC NSCLC.
The subject of test [8] is 786-0 renal.
For test [9], the system named is COLO 205 colon.
Test [10] deals with DU-145 prostate.
Test [11] deals with K-562 leukemia.
In test [12] the test system is MALME-3M melanoma.
Test [13] has as its system MDA-MB-231 breast.
In test [14] the test system is RXF 393 renal.
Test [15] relates to SF-268 CNS.
The test system of test [16] is SF-295 CNS.
For test [17], the system named is SF-539 CNS.
Test [18] concerns UACC-257 melanoma.
In test [19] the test system is M14 melanoma.

On to `Cc1nc2ccccc2c(/C=C/c2ccc(Cl)cc2)c1C(=O)/C=C/c1ccccc1`, for which the growth in [1] was 40.2%; in test [2] it was 41.2%; in [3], -36.7% (active); in test [4], -33% (active); in test [5], 41.4%; in [6] it was -13.3% (active). Moreover, the growth is 21.2% in [7]; 7.29% (active) in test [8]; -5.72% (active) in [9]; 9.75% (active) in test [10]; 6.19% (active) in test [11]; -20.4% (active) in [12]. Further, the growth is 9.11% (active) in test [13]; -41.8% (active) in test [14]; 51.3% in test [15]; 10.7% in test [16]; -48.8% (active) in [17]; -3.79% (active) in test [18]. Besides, in test [19], the growth was -0.144% (active).

With `CCOC(=O)c1c(C)n2c(=O)cc(C)c3c(OC(C)=O)c(OC(C)=O)cc1c32`, the growth in [1] is 102%; in test [2], 79.9%; in [3], 81.4%; in test [4], 40.8%; in [6], 55.3%; in [7], 79.8%. Moreover, the growth in test [8] was 81.3%; in test [9], 74.1%; in test [10], 67.3%; in [11], 22.3%; in test [12], 75%; in test [13] it was 86.7%. Moreover, the growth is 73.8% in test [14]; 49.6% in [15]; 94.8% in test [16]; 72.1% in test [17]; 108% in [18]; 83.2% in [19].

Take `COc1ccc(S(=O)(=O)N(C)c2oc(-c3ccc(Cl)cc3)nc2C#N)cc1`: the growth in test [1] was 94.9%; in test [2] it was 98.2%; in test [3] it was 82.7%; in test [4], 95.9%; in test [5] it was 77.2%; in test [6] it was 83%. Moreover, the growth is 87.3% in test [7]; 98.2% in test [8]; 97.9% in test [10]; 20.3% in [11]; 68.9% in test [12]; 87% in [13]. Also, the growth is 80.1% in test [14]; 82.7% in test [15]; 91.9% in test [16]; 82.9% in test [17]; 86.7% in test [18]; 53.8% in [19].

In the case of `CCCCC/C=C/CCC(=O)N[C@H]1[C@H](Oc2c3cc4cc2Oc2ccc(cc2Cl)[C@@H](O[C@@H]2O[C@H](CO)[C@@H](O)[C@H](O)[C@H]2NC(C)=O)[C@@H]2NC(=O)[C@H](NC(=O)[C@@H]4NC(=O)[C@H]4NC(=O)[C@@H](Cc5ccc(c(Cl)c5)O3)NC(=O)[C@@H](N)c3ccc(O)c(c3)Oc3cc(O)cc4c3)c3ccc(O)c(c3)-c3c(O[C@H]4O[C@H](CO)[C@@H](O)[C@H](O)[C@@H]4O)cc(O)cc3[C@H](C(=O)O)NC2=O)O[C@H](CO)[C@H](O)[C@@H]1O`, the growth is 105% in [1]; 108% in test [2]; 113% in test [3]; 107% in [4]; 96.4% in [5]; 103% in [6]. The growth in test [7] is 99.8%; in [8] it was 101%; in test [9], 103%; in [10], 112%; in test [11], 98.6%; in [12], 108%. In addition, the growth in test [13] was 100%; in test [14], 112%; in [15] it was 98.5%; in test [16], 94.8%; in test [17], 110%; in test [18], 89.4%. For the same molecule, the growth in test [19] is 109%.

Consider `Cc1cc([N+](=O)[O-])ccc1NC(=O)c1ccc2c(c1)nc(-c1ccccc1)n2C1CCCCC1`, for which the growth was 93% in test [1]; 80% in test [2]; 91.8% in test [3]; 87.3% in test [4]; 117% in test [5]; 63.1% in test [6]. Further, the growth in test [7] was 78.8%; in test [8], 86.7%; in [9] it was 73.2%; in test [10], 105%; in [11], 49.9%; in [12], 80.4%. Moreover, the growth is 84.4% in [13]; 96.5% in test [14]; 77.1% in test [15]; 80.5% in test [16]; 92.2% in test [17]; 92.4% in [18]. Also, in test [19], the growth was 74.9%.

`C=C1/C(=C\C=C2/CCC[C@]3(C)[C@@H]([C@H](C)CCCC(C)(C)O)CC[C@@H]23)C[C@@H](OC(=O)CBr)C[C@@H]1O`: the growth in test [1] was 45.2%; in test [2], 94%; in [3], 83.8%; in [4], 92.1%; in test [5], -67.5% (active); in test [6], -68.8% (active). For the same molecule, the growth in [7] is 66%; in test [8], 6.95% (active); in test [9], 19.4%; in [10], 92.7%; in test [11] it was 30.8%; in test [12], -67.3% (active). Moreover, the growth is 20.5% in test [13]; 93.3% in test [14]; 18% in [15]; 94.6% in test [16]; -43.1% (active) in test [17]; 99.3% in [18]. The growth in test [19] is 84.4%.

As for `O=[N+]([O-])c1ccc(Oc2cccc3c(Oc4ccc([N+](=O)[O-])cc4[N+](=O)[O-])cccc23)c([N+](=O)[O-])c1`, the growth in [1] was 83.9%; in test [2], 92.4%; in [3], 79.6%; in test [4] it was 93.4%; in test [5], 62%; in test [6] it was 74.6%. The growth in test [7] was 83%; in test [8], 108%; in test [9] it was 102%; in [10], 107%; in test [11], 95.1%; in test [12], 105%. For the same molecule, the growth in test [13] is 63.7%; in test [14] it was 96.4%; in [15], 85%; in test [16] it was 99.9%; in test [17], 96.3%; in test [18], 91.6%. In addition, in test [19], the growth was 93.3%.
